Results: PubChem BioAssay AID1159580 (chemical genetic matrix, 2015)
Where “and” joins values, the source holds several entries; their conditions need not be identical. Identical values can stand only once. Among all 5,500 compounds or so, about 2,000 (36%) were called active. About 18% were inconclusive and are not listed. Rule as the data show it: active = normalized growth mostly below about 0.91 (no sharp cut-off); inconclusive = no clear call, values can overlap the other calls; inactive = mostly above about 0.92. The list shows a part of the results.

Assay: chemical genetic growth profiling, strain panel (AID 1159580);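 also: tested at 20 µM; growth read once vehicle control cultures reached saturation at 30 °C; 1 = growth at the plate median or of vehicle wells; lower values mean less growth of the strain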
Details: S. cerevisiae deletion strains, growth OD

Measured: normalized growth

CCC(/C=C/[C@@H](C)[C@H]1CCC2C3CC=C4C[C@@H](O)CC[C@]4(C)C3CC[C@@]21C)C(C)C (some centres undefined)
inactive: locus YAL013W, strain DEP1, stronger effect = lower value 0.999 | locus YAL021C, strain ccr4, stronger effect = lower value 1.02 | locus YAL026C, strain drs2, stronger effect = lower value 0.935 | locus YAL030W, strain snc1, stronger effect = lower value 0.99 | locus YBL061C, strain skt5, stronger effect = lower value 0.997 | locus YBR009C, strain hhf1, stronger effect = lower value 0.972 | locus YBR021W, strain FUR4, stronger effect = lower value 1.04 | locus YBR023C, strain chs3, stronger effect = lower value 0.988 | locus YBR171W, strain sec66, stronger effect = lower value 0.985 | locus YBR229C, strain ROT2, stronger effect = lower value 0.993 | locus YBR231C, strain swc5, stronger effect = lower value 0.988 | locus YBR279W, strain paf1, stronger effect = lower value 0.994 | locus YCL011C, strain gbp2, stronger effect = lower value 0.968 | locus YCL016C, strain dcc1, stronger effect = lower value 1 | locus YCL029C, strain bik1, stronger effect = lower value 1 | locus YCL061C, strain MRC1, stronger effect = lower value 1.01 | locus YCL069W, strain vba3, stronger effect = lower value 0.99 | locus YCR088W, strain abp1, stronger effect = lower value 0.994 | locus YDL005C, strain med2, stronger effect = lower value 0.983 | locus YDL035C, strain GPR1, stronger effect = lower value 1.02 | locus YDL040C, strain nat1, stronger effect = lower value 0.987 | locus YDL074C, strain BRE1, stronger effect = lower value 0.992 | locus YDL101C, strain DUN1, stronger effect = lower value 1.01 | locus YDL185W, strain tfp1, stronger effect = lower value 0.986 | locus YDL192W, strain arf1, stronger effect = lower value 0.986 | locus YDR001C, strain nth1, stronger effect = lower value 0.991 | locus YDR069C, strain doa4, stronger effect = lower value 1.01 | locus YDR101C, strain arx1, stronger effect = lower value 0.987 | locus YDR137W, strain rgp1, stronger effect = lower value 0.931 | locus YDR150W, strain NUM1, stronger effect = lower value 1.02 | locus YDR159W, strain sac3, stronger effect = lower value 0.959 | locus YDR162C, strain NBP2, stronger effect = lower value 1.02 | locus YDR195W, strain ref2 0.963 | locus YDR297W, strain sur2, stronger effect = lower value 0.991 | locus YDR318W, strain mcm21, stronger effect = lower value 0.987 | locus YDR334W, strain swr1, stronger effect = lower value 0.988 | locus YDR335W, strain msn5, stronger effect = lower value 0.982 | locus YDR388W, stronger effect = lower value 0.989 | locus YDR392W, strain spt3, stronger effect = lower value 0.894 | locus YDR502C, strain sam2, stronger effect = lower value 0.992 | locus YEL003W, strain gim4, stronger effect = lower value 0.982 | locus YEL037C, strain rad23, stronger effect = lower value 0.976 | locus YEL061C, strain CIN8 (second series), stronger effect = lower value 0.979 | locus YEL061C, strain CIN8, stronger effect = lower value 0.999 | locus YER015W, strain faa2, stronger effect = lower value 1 | locus YER016W, strain bim1, stronger effect = lower value 0.979 | locus YER110C, stronger effect = lower value 0.995 | locus YER111C, strain swi4, stronger effect = lower value 0.99 | locus YER155C, strain BEM2 (second series), stronger effect = lower value 0.993 | locus YER155C, strain BEM2, stronger effect = lower value 0.986 | locus YER167W, strain BCK2, stronger effect = lower value 0.997 | locus YFR010W, strain ubp6, stronger effect = lower value 0.997 | locus YGL078C, strain dbp3, stronger effect = lower value 0.991 | locus YGL086W, strain mad1, stronger effect = lower value 1.02 | locus YGL167C, strain pmr1, stronger effect = lower value 0.975 | locus YGL173C, strain kem1, stronger effect = lower value 0.983 | locus YGL227W, strain vid30, stronger effect = lower value 0.985 | locus YGL240W, strain doc1, stronger effect = lower value 0.998 | locus YGL248W, strain PDE1, stronger effect = lower value 1 | locus YGL253W, strain hxk2, stronger effect = lower value 0.962 | locus YGR135W, strain pre9, stronger effect = lower value 0.989 | locus YGR252W, strain gcn5, stronger effect = lower value 0.971 | locus YHR013C, strain ard1, stronger effect = lower value 0.957 | locus YHR027C, strain rpn1, stronger effect = lower value 0.996 | locus YHR030C, strain SLT2, stronger effect = lower value 1 and 0.954 | locus YHR079C, strain IRE1 (second series), stronger effect = lower value 0.991 | locus YHR079C, strain IRE1, stronger effect = lower value 0.964 | locus YHR094C, strain hxt1, stronger effect = lower value 0.995 | locus YHR129C, strain ARP1, stronger effect = lower value 0.999 | locus YHR142W, strain chs7, stronger effect = lower value 1.02 | locus YHR200W, strain rpn10, stronger effect = lower value 0.981 | locus YIL066C, strain RNR3, stronger effect = lower value 1 | locus YIL073C, strain SPO22, stronger effect = lower value 1 | locus YIL125W, strain kgd1, stronger effect = lower value 1.02 | locus YIR030C, strain dcg1, stronger effect = lower value 1 | locus YJL092W, strain hpr5, stronger effect = lower value 0.998 | locus YJL095W, strain BCK1 (second series), stronger effect = lower value 0.997 | locus YJL095W, strain BCK1, stronger effect = lower value 1.01 and 0.976 | locus YJL115W, strain asf1, stronger effect = lower value 0.993 | locus YJL129C, strain trk1, stronger effect = lower value 1.01 | locus YJL134W, strain LCB3, stronger effect = lower value 0.997 | locus YJL154C, strain vps35, stronger effect = lower value 0.981 | locus YJL164C, strain tpk1, stronger effect = lower value 1 | locus YJL166W, strain qcr8, stronger effect = lower value 0.981 | locus YJL168C, strain set2, stronger effect = lower value 0.997 | locus YJL187C, strain SWE1 (second series), stronger effect = lower value 1 | locus YJL187C, strain SWE1, stronger effect = lower value 0.993 | locus YJR043C, strain POL32, stronger effect = lower value 1.04 | locus YJR066W, strain TOR1, stronger effect = lower value 0.929 | locus YKL009W, strain mrt4, stronger effect = lower value 1.02 | locus YKL068W, stronger effect = lower value 0.994 | locus YKL085W, strain MDH1 (second series), stronger effect = lower value 0.993 | locus YKL085W, strain MDH1, stronger effect = lower value 0.993 | locus YKL160W, strain elf1, stronger effect = lower value 1.04 | locus YKR001C, strain vps1, stronger effect = lower value 1.02 | locus YKR026C, strain gcn3, stronger effect = lower value 0.984 | locus YKR091W, strain srl3, stronger effect = lower value 0.99 | locus YLL001W, strain dnm1, stronger effect = lower value 1 | locus YLL026W, stronger effect = lower value 1.01 | locus YLL041C, strain sdh2, stronger effect = lower value 1 | locus YLR027C, strain aat2, stronger effect = lower value 0.984 | locus YLR039C, strain RIC1, stronger effect = lower value 0.964 | locus YLR058C, strain SHM2, stronger effect = lower value 0.998 | locus YLR102C, strain apc9, stronger effect = lower value 0.992 | locus YLR113W, strain HOG1, stronger effect = lower value 0.951 | locus YLR221C, strain rsa3, stronger effect = lower value 1 | locus YLR258W, strain gsy2, stronger effect = lower value 0.991 | locus YLR262C, strain YPT6 (second series), stronger effect = lower value 0.917 | locus YLR262C, strain YPT6, stronger effect = lower value 1.01 | locus YLR268W, strain sec22, stronger effect = lower value 0.987 | locus YLR320W, strain mms22, stronger effect = lower value 0.998 | locus YLR330W, strain CHS5, stronger effect = lower value 1 | locus YLR342W, strain FKS1 (second series), stronger effect = lower value 1.05 | locus YLR342W, strain FKS1, stronger effect = lower value 0.986 | locus YLR357W, strain rsc2, stronger effect = lower value 1.03 | locus YLR370C, strain arc18, stronger effect = lower value 0.988 | locus YLR371W, strain rom2, stronger effect = lower value 0.999 | locus YLR384C, strain iki3, stronger effect = lower value 0.982 | locus YLR418C, strain cdc73, stronger effect = lower value 1.03 | locus YML016C, strain PPZ1, stronger effect = lower value 0.991 | locus YML032C, strain rad52, stronger effect = lower value 0.994 | locus YML120C, strain ndi1, stronger effect = lower value 0.99 | locus YML124C, strain tub3, stronger effect = lower value 0.992 | locus YMR058W, strain fet3, stronger effect = lower value 0.984 | locus YMR078C, strain ctf18, stronger effect = lower value 0.987 | locus YMR125W, strain sto1, stronger effect = lower value 0.975 | locus YMR129W, stronger effect = lower value 1 | locus YMR205C, strain PFK2, stronger effect = lower value 0.981 | locus YMR223W, strain ubp8, stronger effect = lower value 0.974 | locus YMR231W, strain pep5, stronger effect = lower value 0.99 | locus YMR263W, strain SAP30, stronger effect = lower value 1.02 | locus YMR307W, strain GAS1, stronger effect = lower value 1.11 | locus YNL067W, strain RPL9B, stronger effect = lower value 1.02 | locus YNL071W, strain lat1, stronger effect = lower value 0.986 | locus YNL128W, strain TEP1, stronger effect = lower value 1 | locus YNL183C, strain NPR1, stronger effect = lower value 0.904 | locus YNL209W, strain ssb2, stronger effect = lower value 0.993 | locus YNL233W, strain BNI4, stronger effect = lower value 1.02 | locus YNL248C, strain rpa49, stronger effect = lower value 0.987 | locus YNL250W, strain rad50, stronger effect = lower value 0.991 | locus YNL271C, strain bni1, stronger effect = lower value 0.99 | locus YNL298W, strain CLA4, stronger effect = lower value 1 | locus YNL307C, strain MCK1, stronger effect = lower value 1.01 | locus YNL322C, strain KRE1 (second series), stronger effect = lower value 0.989 | locus YNL322C, strain KRE1, stronger effect = lower value 0.995 | locus YNR049C, strain mso1, stronger effect = lower value 0.979 | locus YNR052C, strain pop2, stronger effect = lower value 0.983 | locus YOL012C, strain htz1 1.17 | locus YOL147C, strain pex11, stronger effect = lower value 0.992 | locus YOR001W, strain rrp6, stronger effect = lower value 1.01 | locus YOR061W, strain CKA2, stronger effect = lower value 1 | locus YOR069W, strain VPS5, stronger effect = lower value 0.992 | locus YOR070C, strain gyp1, stronger effect = lower value 0.976 | locus YOR080W, strain dia2, stronger effect = lower value 0.989 | locus YOR083W, strain WHI5, stronger effect = lower value 1.05 | locus YOR106W, strain vam3, stronger effect = lower value 0.999 | locus YOR136W, strain idh2, stronger effect = lower value 0.995 | locus YOR144C, strain elg1, stronger effect = lower value 0.987 | locus YOR184W, strain ser1, stronger effect = lower value 1 | locus YOR231W, strain MKK1, stronger effect = lower value 0.984 | locus YOR265W, strain rbl2, stronger effect = lower value 0.989 | locus YOR270C, strain vph1, stronger effect = lower value 0.909 | locus YOR290C, strain snf2, stronger effect = lower value 0.921 | locus YOR316C, strain cot1, stronger effect = lower value 0.989 | locus YPL051W, strain arl3, stronger effect = lower value 1.01 | locus YPL078C, strain atp4, stronger effect = lower value 1.01 | locus YPL106C, strain sse1, stronger effect = lower value 0.996 | locus YPL240C, strain hsp82, stronger effect = lower value 1.02 | locus YPL256C, strain CLN2, stronger effect = lower value 0.962 | locus YPR119W, strain clb2, stronger effect = lower value 0.99 | locus YPR141C, strain kar3, stronger effect = lower value 0.994 | locus YPR163C, strain tif3, stronger effect = lower value 0.997 | locus YPR167C, strain met16, stronger effect = lower value 0.992 | strain wtn01, stronger effect = lower value 0.996
